Reference: PubChem BioAssay (NCATS)
Results filed as inconclusive are left out. Activity calls are given as the source filed them. Calls come from the whole dose curve; as a rule, active = well fitted curve in either direction with a large enough effect (not every such curve was filed as active); inconclusive = small, poorly fitted or top-dose-only effect, or another doubt; inactive = flat fitted curve, though single readings scatter.

Test: Stat Signaling Pathway (AID 446)
Conditions: ME-180 (cervical carcinoma) SIE beta-lactamase reporter, IL-6 stimulated, 5 h; series mostly up to 17.2 µM
Procedure: NCGC Assay Overview: The IL-6/STAT signaling pathway was assayed in ME-180 cervical carcinoma cells by a beta-lactamase reporter gene controlled by a STAT Inducible Element (SIE). This reporter is induced by IL-6 at 40 pM AC50 and inhibited by the pan JAK inhibitor, 2-(1,1-Dimethylethyl)-9-fluoro-3,6-dihydro-7H-benz[h]-imidaz[4,5-f]isoquinolin-7-one, at approximately 10 nM AC50. Plated cells were incubated overnight and on the following day, stimulated with 40 pM IL-6 for 5 hrs. The assay was screened at the AC50 of IL-6 activation to identify both inhibitors and activators of IL-6/STAT signaling.
NCGC Assay Protocol Summary: Cells were trypsinized, washed in assay medium (AM, OPTI MEM with 0.5% fetal bovine serum, 0.1 mM nonessential amino acids, 1 mM sodium pyruvate, 10mM HEPES pH 7.3, 100U/ml penicillin, and 100 ug/ml streptomycin) and suspended at 6 x 10e5/ml in AM. Approximately […] cells in 5 uL/well was dispensed into 1536 well plates and the cells were incubated overnight at 37 C. 23 nL of compound were delivered by a pin tool and 1 uL of IL-6 (40 pM final concentration in AM) was added. After centrifugation at 1000 rpm for less than a minute, plates were incubated at 37C for 5 hrs. One uL of detector mix (LiveBLAzerTM, Invitrogen) was added, the plates incubated at room temperature for 2.5 hrs, and fluorescence intensity at 460 and 530 nm emission was measured at 405 nm excitation by an Envision (Perkin Elmer) or Safire II (Tecan). Data were normalized by GeneData to the controls for AC90 stimulation (300 pM IL-6) and to AC90 inhibition (125 nM Jak inhibitor, 40 pM IL-6 in AM).

outcome, inactive:
CC(C)(C)NC[C@@H](O)COc1ccccc1C1CCCC1
CCCC[C@H](CC)CN1CN(C[C@@H](CC)CCCC)CC(C)(N)C1
CC(=O)c1cc2ccccc2oc1=O
COc1ccc2c(c1)N(C[C@@H](C)CN(C)C)c1ccccc1S2
Cc1ccsc1/C=C\C1=NCCCN1C
CC(C)(C)NC(=O)[C@@H]1C[C@H]2CCCC[C@@H]2CN1C[C@H](O)[C@H](Cc1ccccc1)NC(=O)[C@@H](CC(N)=O)NC(=O)c1ccc2ccccc2n1
Nc1ccccc1S(N)(=O)=O
CC[C@@H]1OC(=O)[C@H](C)[C@H](O[C@@H]2C[C@](C)(OC)[C@H](O)[C@H](C)O2)[C@H](C)[C@H](O[C@@H]2O[C@@H](C)C[C@@H](N(C)C)[C@@H]2O)[C@](C)(O)C[C@H](C)C(=NOCOCCOC)[C@H](C)[C@H](O)[C@]1(C)O
CC(C)(C)NC(=O)[C@@H]1CC[C@@H]2[C@@H]3CC[C@@H]4NC(=O)C=C[C@@]4(C)[C@H]3CC[C@]21C
C[C@@H](C(=O)O)c1ccc(N2Cc3ccccc3C2=O)cc1
NC[C@@H]1O[C@H](O[C@H]2[C@H](O)[C@@H](O[C@H]3[C@H](O)[C@H](N)C[C@H](N)[C@H]3O[C@@H]3O[C@H](CO)[C@@H](O)[C@H](O)[C@@H]3N)O[C@H]2CO)[C@@H](N)[C@H](O)[C@@H]1O
CC(=O)[C@H]1CC[C@@H]2[C@H]3CC=C4C[C@@H](O)CC[C@]4(C)[C@H]3CC[C@]12C
NCC[C@H](O)C(=O)N[C@H]1C[C@@H](N)[C@@H](O[C@H]2O[C@@H](CN)[C@@H](O)[C@@H](O)[C@@H]2O)[C@@H](O)[C@@H]1O[C@H]1O[C@@H](CO)[C@@H](O)[C@@H](N)[C@@H]1O
COC(=O)C1=C(C)NC(C)=C(C(=O)OC(C)C)[C@H]1c1cccc2nonc12
CC1=C(C(=O)O)N2C(=O)[C@@H](NC(=O)[C@@H](N)c3ccc(O)cc3)[C@@H]2SC1
COC(=O)C1=C(C)NC(C)=C(C(=O)OCCN(C)Cc2ccccc2)[C@H]1c1cccc([N+](=O)[O-])c1
CC1(C)O[C@H]2C[C@@H]3[C@H]4CCC5=CC(=O)CC[C@@]5(C)[C@]4(F)[C@@H](O)C[C@@]3(C)[C@@]2(C(=O)CCl)O1
CN1CCC[C@@H](CC2c3ccccc3Sc3ccccc32)C1
CC(C)(C)NC[C@H](O)COc1cccc2c1C[C@@H](O)[C@@H](O)C2
CC(=O)OCC(=O)[C@@]1(O)[C@H](C)C[C@@H]2[C@H]3CCC4=CC(=O)C=C[C@]4(C)[C@]3(F)[C@@H](O)C[C@@]21C
C=CCOc1ccccc1OC[C@H](O)CNC(C)C
CCN(CC)CCOC(=O)[C@@H](Cc1cccc2ccccc12)C[C@@H]1CCCO1
CCC(=O)OCC(=O)[C@@]1(OC(=O)CC)[C@H](C)C[C@@H]2[C@H]3CCC4=CC(=O)C=C[C@]4(C)[C@]3(Cl)[C@@H](O)C[C@@]21C
NC(=O)N/N=C\c1ccc([N+](=O)[O-])o1
COc1ccc(OC)c([C@H](O)CNC(=O)CN)c1
C[C@H](CCC(=O)O)[C@H]1CC[C@@H]2[C@@H]3[C@@H](O)C[C@H]4C[C@@H](O)CC[C@@]4(C)[C@H]3CC[C@@]21C
COc1cc(N[C@@H](C)CCCN)c2ncccc2c1
CC[C@H]1NC(=O)c2cc(S(N)(=O)=O)c(Cl)cc2N1
CC#C[C@@]1(O)CC[C@H]2[C@@H]3CCC4=CC(=O)CCC4=C3[C@H](c3ccc(N(C)C)cc3)C[C@]21C
C[N+]1(C)CCC[C@H]1C(=O)[O-]
CN1CCO[C@H](c2ccccc2)c2ccccc2C1
C=C1CC23C[C@H]4[C@@H]5[C@@]6(C)C[C@H](OC(=O)c7ccccc7)[C@@H](OC(C)=O)[C@]57[C@@H]2[C@@H](OC(C)=O)[C@H]1[C@@H](O)[C@H]3[C@H]7N4C6
CC[C@H](C)C(=O)O[C@@H]1C[C@H](C)C=C2C=C[C@H](C)[C@@H](CC[C@H]3C[C@@H](O)CC(=O)O3)[C@H]21
NC[C@@H]1O[C@@H](O[C@H]2[C@H](O)[C@H](O[C@@H]3O[C@H](CO)[C@@H](O)[C@H](N)[C@@H]3O)[C@@H](N)C[C@H]2N)[C@H](N)C[C@@H]1O
NC(=O)N[C@H]1NC(=O)NC1=O
CCOC(=O)O[C@]1(C(=O)COC(=O)CC)CC[C@@H]2[C@@H]3CCC4=CC(=O)C=C[C@@]4(C)[C@H]3[C@H](O)C[C@]21C
CC[C@](C)(CN(C)C)OC(=O)c1ccccc1
CC[C@H](CC[C@H](C)[C@@H]1CC[C@@H]2[C@H]3CC=C4C[C@@H](O)CC[C@]4(C)[C@H]3CC[C@]21C)C(C)C
Clc1ccc([C@H](Cn2ccnc2)OCc2c(Cl)cccc2Cl)c(Cl)c1
C[C@H](O)Cn1cnc2c1c(=O)n(C)c(=O)n2C
